CCT chaperon mod – modulators of cytosolic chaperonin (CCT/TRiC) activity. purified chaperonin ATPase assay, HTRF ADP detection, 30 min. activity change, % (test concentration not listed), hits read low. actives 0.3% (n = 360,000); in the data active = activity change below about -30%
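TRiC (40 or 20 nM final, by batch activity) in 30 mM Tris pH 7.4, 100 mM KCl, 5 mM MgCl2, 1 mM DTT was treated with compound at 76 uM single dose, then 10 uM ATP, 30 min at 37 °C. ADP was read by HTRF Transcreener.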
Akt phos inh – blocks phosphorylation of Akt; Neuro2A IGF-stimulated pAkt S473 HTRF, 20 min; stronger effect = lower value; activity change, % for hits at 50 µM; actives 0.32% (n = 360,000); in the data active = activity change below about -80%; inconclusive = mostly about -51% to -80%
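Neuro2A cells (4,500/well, DMEM with 0.5% FBS) were treated with compound at a single 50 µM final concentration, stimulated with 6 nM IGF for 20 min at 37 °C, and lysed. Phospho-Akt Ser473 was read by HTRF as 665/615 ratio ×10^4.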
CtBP-E1A inh – blocks the CtBP interaction with E1A; AlphaScreen GST-E1A/His-CtBP binding, 1536-well; stronger effect = lower value; activity change, % (no concentration beside the values); actives 0.49% (n = 340,000)
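AlphaScreen with 125 nM GST-E1A and 125 nM His-CtBP (5X stocks) in Tris pH 8.0, 300 mM NaCl, BSA, Tween 20, TCEP. Compounds preincubated 2 h at 37 deg C, then glutathione donor/nickel acceptor beads added for 1 h at 37 deg C in dark.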
Six1-Eya2 blk – inhibitors of human Six1/Eya2 interaction; AlphaScreen GST-Six1/His-Eya2 binding, biochemical; stronger effect = lower value; Q15475+O00167; activity change, % (test concentration not listed); actives 0.56% (n = 360,000)
Target sequence (O00167 whole entry, looked up): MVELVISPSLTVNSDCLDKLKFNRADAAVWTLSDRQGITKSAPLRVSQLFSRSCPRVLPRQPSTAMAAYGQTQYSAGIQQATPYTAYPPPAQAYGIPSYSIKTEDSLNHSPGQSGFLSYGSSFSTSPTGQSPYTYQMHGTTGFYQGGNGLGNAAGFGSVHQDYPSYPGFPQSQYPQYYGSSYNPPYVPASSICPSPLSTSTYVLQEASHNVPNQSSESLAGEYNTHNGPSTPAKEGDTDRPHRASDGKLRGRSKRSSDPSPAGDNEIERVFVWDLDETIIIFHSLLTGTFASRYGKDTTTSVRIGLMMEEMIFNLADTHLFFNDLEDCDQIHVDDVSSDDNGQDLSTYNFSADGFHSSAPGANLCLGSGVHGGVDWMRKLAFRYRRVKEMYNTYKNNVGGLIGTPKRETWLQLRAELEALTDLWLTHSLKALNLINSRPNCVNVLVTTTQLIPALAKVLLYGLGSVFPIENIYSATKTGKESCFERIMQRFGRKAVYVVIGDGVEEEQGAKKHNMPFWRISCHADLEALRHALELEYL
Target sequence (Q15475 whole entry, looked up): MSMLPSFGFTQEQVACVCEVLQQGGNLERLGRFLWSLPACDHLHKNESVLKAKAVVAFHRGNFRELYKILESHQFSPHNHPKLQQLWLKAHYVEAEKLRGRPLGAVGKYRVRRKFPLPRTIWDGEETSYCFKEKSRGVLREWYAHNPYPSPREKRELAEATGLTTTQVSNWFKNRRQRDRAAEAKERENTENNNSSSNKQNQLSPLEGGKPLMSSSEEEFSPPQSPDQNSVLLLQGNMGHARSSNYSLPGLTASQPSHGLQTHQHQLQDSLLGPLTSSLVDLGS
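GST-Six1 + His-Eya2 (5X stock: 250/500 nM); Tris pH 8.0, 300 mM NaCl, 0.05% BSA, 0.02% Tween 20; GSH donor/Ni acceptor beads; 1 h 37 °C dark; AlphaScreen readout.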
* hit, by the source's call; i = inactive; ? = inconclusive; / = no result given; ! = not active in a repeat. In the library only some 1.2% were active in any assay of this set; here they are far more common. Cut-off read from the data, not from the text of the source, unless noted: active = activity change below about -65%; inconclusive = mostly about -30% to -63%; inactive = weaker than that. % is set by controls: 0 for no effect and ±100 for the full control effect.

SMILES	CCT chaperon mod	Akt phos inh	CtBP-E1A inh	Six1-Eya2 blk
c1ccc(-c2nc3ccccc3[nH]2)nc1	-2	i	-4	?
O=C(O)COc1ccccc1C(Nc1ccccn1)c1cc(Cl)c2cccnc2c1O (stereo not given)	-4	i	-85*	?
COc1ccc(CCC(=O)OCC(=O)Nc2c(C)n(C)n(-c3ccccc3)c2=O)cc1	-6	i	/	5
Cc1cc(N2CCOCC2)nc(-c2ccccc2O)n1	-1	i	6	0
CC(C)CC(=O)NC(c1cccs1)c1ccc2cccnc2c1O (stereo not given)	-1	i	-88*	-81*
Cc1cc(C(=O)N/N=C/c2cc(Br)cc([N+](=O)[O-])c2O)c2ccccc2n1	0	i	-94*	-87*
COc1ccc(NC(=O)CN(C)S(=O)(=O)c2cnc[nH]2)cc1OC	0	i	2	4
Cc1ccc(C)c(N2C(=N)S/C(=C\c3ccc(-c4ccccc4C(=O)O)o3)C2=O)c1	0	i	?	-72*
COc1cnn(-c2ccc(F)cc2)c(=O)c1Br	-66*	i	5	1
O=C(CSc1nc(=O)n2ccccc2n1)N1N=C(c2cccs2)CC1c1ccc(F)cc1 (stereo not given)	1	i	6	-16
COc1cc(/C=N/NC(=O)c2ccoc2C)ccc1O	-1	i	-6	-5
O=C(CN(C(=O)c1csnn1)c1ccc(Cl)cc1)NCc1ccc2c(c1)OCO2	4	i	21	0
O=C(Nc1nnc(SCc2ccccc2)s1)c1cc2c(s1)CCCC2	-61*	?	-2	-1
Cc1nc(SCc2cccnc2)[nH]c(=O)c1C	0	i	/	5
Cc1ccnc(SCc2cn3c(C)cc(C)nc3n2)n1	-1	i	1	-8
CCCCNc1c([N+](=O)[O-])cc(C)cc1[N+](=O)[O-]	-2	i	-25	-67*
COc1ccc(NC(=O)CC2C(=O)NCCN2C(=O)c2ccc(N(C)C)cc2)cc1 (stereo not given)	-50*	i	5	14
CC(C)CNC(=O)c1ccccc1NC(=O)Nc1ccccc1	0	-105%*	3	4
Nc1cc(=O)nc(SCC(=O)Nc2ccccc2)n1-c1ccccc1	-2	i	3	-5
CN(C)c1ccc(N=c2sc3ccccc3n2C)cc1	1	i	44	-84*
Cc1sc2nc(-c3ccccn3)[nH]c(=O)c2c1-c1ccccc1	-1	i	-83*	?
OCCN1CCN(C2CCC(c3ccc(F)cc3)c3ccc(F)cc32)CC1 (stereo not given)	-1	i	-1	-6
COc1ccccc1/C=C\C(=O)NCC(=O)N/N=C/c1ccc(O)cc1O	0	i	-74*	-80*
COc1ccc(Cc2nnc(N/N=C/c3ccc(Br)cc3)[nH]c2=O)cc1OC	0	i	4	-1
COCCN1Cc2cccc(C(=O)Nc3ccc(C)c(C)c3)c2C1=O	-2	i	-79*	-74*
SMILES	CCT chaperon mod	Akt phos inh	CtBP-E1A inh	Six1-Eya2 blk
CCCOc1cccc(C(=O)N/N=C/c2coc3ccccc3c2=O)c1	-37*	i	1	1
O=C(Nc1nnc2n1CCS2)c1ccco1	-73*	i	?	?
COc1ccccc1NC(=S)N(Cc1ccc(C)cc1)Cc1ccccn1	1	i	5	0
COc1ccc(OCC(=O)Nc2ccc(NC(=O)c3cccs3)c(OC)c2)cc1	-3	i	3	6
CCc1nc(SCC(=O)NCCc2ccccc2)c2oc3ccccc3c2n1	3	-103%*	0	7
CN1CCN(NC(=O)c2ccc(Cl)c([N+](=O)[O-])c2)CC1	-1	-112%*	3	1
Cn1c(=O)[nH]c(=O)c2c1nc(OC(=O)c1ccccc1)n2CC(O)COc1ccccc1 (stereo not given)	0	-126%*	-2	-4
CC1=NN(c2ccccc2)C(=O)C1N=Nc1ccc(N)cc1 (stereo not given)	-1	i	?	-71*
Cc1ccc2c(C(=O)N3CCN(c4ccccc4)CC3)cc(-c3cccnc3)nc2c1C	-43*	i	-2	-12
Cc1ccc(C(=O)O/N=C(\N)c2nonc2N)cc1	-1	i	9	2
O=C(Cc1ccc(Cl)cc1)Nc1cc(Cl)ccn1	-1	i	13	16
O=C(NCC(=O)N1CCCC1)NN=Cc1ccccc1O	-2	i	-77*	?
CCn1c(CSc2nc3ccccc3s2)nnc1SCC(=O)c1ccc2c(c1)OCCO2	0	-108%*	-14	-3
CC(C)c1ccc(-c2c(C#N)c(N)nc(SCC(=O)N3CCCCC3)c2C#N)cc1	0	i	-5	8
Cc1c(Nc2ccc3nonc3c2[N+](=O)[O-])c(=O)n(-c2ccccc2)n1C	-1	i	20	-7
COc1ccc(C(=O)N/N=C/c2c(C)[nH]c(=O)[nH]c2=O)cc1	-1	i	-86*	?
COc1ccc(Cc2nnc(N/N=C/c3ccc(O)cc3)[nH]c2=O)cc1OC	-3	i	-91*	-82*
CCCCC(=O)N/N=C/c1ccc(Sc2cccc3cccnc23)o1	-5	i	-88*	-80*
O=C(O)Cn1c(O)c(C=Nc2ccccc2)sc1=S	-3	-107%*!	-3	11
O=S(=O)(/C=C/c1ccccc1)NC1CCCCCC1	-1	i	/	5
COc1ccc(/C=N/Nc2nnc(Cc3ccccc3)c(=O)[nH]2)cc1OC	1	i	?	-66*
COc1ccc(C=NNC(=O)c2ccccc2NS(=O)(=O)c2cccs2)cc1O	-1	i	-15	-22
CC(OC(=O)CN(C)S(=O)(=O)c1ccc(Cl)cc1)C(=O)Nc1ncc(Cl)cc1Cl (stereo not given)	-1	i	2	1
O=C(COc1ccccc1)N1CCN(S(=O)(=O)c2cccs2)CC1	-4	i	-4	2
COc1ccc(C(=O)COc2ccccc2N2C(=O)C3C4C=CC(C4)C3C2=O)cc1 (stereo not given)	2	-139%*	-2	-4
SMILES	CCT chaperon mod	Akt phos inh	CtBP-E1A inh	Six1-Eya2 blk
CCCNC(=O)CN1C(=O)COc2ccc(S(=O)(=O)N3CCCCCC3)cc21	3	i	1	0
COc1cc(C(=O)NCc2nnc(SCC(=O)Nc3nccs3)o2)cc(OC)c1OC	-1	i	-78*	-84*
Cc1ccc(CN2CCN(CC(=O)NCCCN3CCN(c4ccc(F)cc4)CC3)C2=O)cc1	-2	i	-4	-5
O=c1c2c(-c3ccccc3)csc2nc2c3ccccc3c(NCCN3CCOCC3)nn12	-1	i	-88*	-82*
Cc1ncc(CO)c(/C=N/NC(=O)c2ccoc2C)c1O	-1	i	-87*	-82*
Cc1nn(CCCC(=O)NCCc2ccccc2)c(=O)c2nccn12	1	i	11	12
Cc1ccc(S(=O)(=O)N(C)c2ccc(NS(C)(=O)=O)cc2)cc1	-1	-120%*	0	0
